Results filed as inconclusive are left out. Unmarked numbers belong to inactive results. The source made the active and inactive calls. Calls come from the whole dose curve; as a rule, active = well fitted activation curve with a large enough effect in the repeat runs; inconclusive = weak or mixed curves; inactive = no such curve, though single readings can be large or run the other way.
Biological target: Aryl hydrocarbon receptor (Homo sapiens) (UniProt P35869)
Assay: qHTS assay to identify small molecule that activate the aryl hydrocarbon receptor (AhR) signaling pathway (AID 743085); note: nearly all actives have a fitted effect of over 15% in size;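 for activation: HG2L7.5c1 human HepG2 liver cells with stably integrated DRE-driven firefly reporter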
Conditions: HepG2 AhR-luc (HG2L7.5c1), luciferase, 24 h; series mostly up to 70.3 µM; activation: at the top concentration
Text: U.S. Tox21 Program National Center for Advancing Translational Sciences [NCATS] NIH Chemical Genomics Center [NCGC] U.S. Environmental Protection Agency [EPA] National Institutes of Environmental Health Sciences [NIEHS] National Toxicology Program [NTP] U.S. Food and Drug Administration [FDA] Tox21 Assay overview: The Aryl hydrocarbon Receptor (AhR), a member of the family of basic helix-loop-helix transcription factors, is crucial to adaptive responses to environmental changes. AhR mediates cellular responses to environmental pollutants such as aromatic hydrocarbons through induction of phase I and II enzymes but also interacts with other nuclear receptor signaling pathways. A cell based HepG2-AhR-luc assay (HG2L7.5c1 cell line, developed by Dr. Michael S. Denison, University of California at Davis, was used to assess the activation of AhR. HepG2 (human hepatocellular carcinoma) cells were stably transfected with an Ah receptor-responsive firefly luciferase reporter gene plasmid containing 20 dioxin responsive elements and luciferase reporter gene. Increased luciferase activity can be used to identify the compounds that induce AhR activation.
Tox21 Assay Protocol Summary: 4000 cells in 5 uL/well were dispensed into white wall/solid bottom 1536-well plates using a Multidrop Combi (Thermo Fisher Scientific Inc., Waltham, MA) dispenser. After the assay plates were incubated at 37C for 5 h, 23 nL of compound or DMSO vehicle was transferred to the assay plates by a pintool station (Kalypsys, San Diego, CA). The plates were incubated at 37C for 24 hr. After 1 ul/well of CellTiter-Fluor reagent (Promega, Madison, WI) was added into the assay plates using a Flying Reagent Dispenser (FRD) (Aurora Discovery, CA), the assay plates were incubated at 37C for 30 min. The fluorescence intensity in the plates was measured using a ViewLux plate reader (PerkinElmer, Shelton, CT), followed by the addition of 4 uL of ONE-Glo Luciferase Assay reagent (Promega) using an FRD (Aurora Discovery). After the assay plates were incubated at room temperature for 30 min, luminescence intensity was measured using a ViewLux plate reader (Perkin Elmer).
% is set by controls: 0 for no effect and ±100 for the full control effect; potency is the fitted concentration of half-maximal effect.

Chain of Aryl hydrocarbon receptor (Homo sapiens) (P35869 whole entry, looked up): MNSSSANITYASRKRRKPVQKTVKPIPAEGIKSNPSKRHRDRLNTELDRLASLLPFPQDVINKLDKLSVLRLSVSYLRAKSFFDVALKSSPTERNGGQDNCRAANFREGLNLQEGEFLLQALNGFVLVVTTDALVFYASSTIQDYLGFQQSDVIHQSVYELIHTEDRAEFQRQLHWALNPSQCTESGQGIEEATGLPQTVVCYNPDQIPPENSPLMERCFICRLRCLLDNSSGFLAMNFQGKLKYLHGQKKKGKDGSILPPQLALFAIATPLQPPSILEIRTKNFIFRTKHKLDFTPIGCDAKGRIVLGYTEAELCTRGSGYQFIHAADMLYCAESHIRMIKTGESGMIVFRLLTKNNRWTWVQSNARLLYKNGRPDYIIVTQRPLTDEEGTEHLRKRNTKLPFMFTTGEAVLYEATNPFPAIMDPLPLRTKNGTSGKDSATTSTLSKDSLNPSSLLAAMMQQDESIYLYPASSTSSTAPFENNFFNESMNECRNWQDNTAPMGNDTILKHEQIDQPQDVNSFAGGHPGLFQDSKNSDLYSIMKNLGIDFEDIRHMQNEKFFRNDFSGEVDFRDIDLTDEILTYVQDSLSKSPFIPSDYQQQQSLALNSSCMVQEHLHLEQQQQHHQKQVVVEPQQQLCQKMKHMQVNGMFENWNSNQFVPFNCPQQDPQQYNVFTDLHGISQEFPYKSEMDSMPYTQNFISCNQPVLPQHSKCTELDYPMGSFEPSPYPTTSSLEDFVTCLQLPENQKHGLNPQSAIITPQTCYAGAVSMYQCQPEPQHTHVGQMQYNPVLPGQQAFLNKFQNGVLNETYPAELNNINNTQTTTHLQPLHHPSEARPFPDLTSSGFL

Row | SMILES | Potency | activation
1 | COC(=O)C1=C(C)NC(C)=C(C(=O)OCC(C)=O)C1c1ccccc1[N+](=O)[O-] (stereo not given) | 8.41 µM (active) | –
2 | CC(C)[N+](C)(C)CC(O)COc1cccc2ccccc12 (stereo not given) | – | -0.824%
3 | NC(=O)c1ncn([C@@H]2O[C@H](CO)[C@@H](O)[C@H]2O)c1N | – | -2.13%
4 | CCN(CC)S(=O)(=O)c1ccc(C(=O)O)cc1 | – | -0.0414%
5 | C/C=C1\C(=O)C[C@H]2[C@@H]3CCC4=CC(=O)CC[C@]4(C)[C@H]3CC[C@]12C | – | 1.12%
6 | O=C(O)CCNC(=O)c1ccc(N=Nc2ccc(O)c(C(=O)O)c2)cc1 | – | -0.0221%
7 | CC(C=O)Cc1ccc(C(C)C)cc1 (stereo not given) | – | 1.64%
8 | Cc1cc(C)cc(OCC2CNC(=O)O2)c1 (stereo not given) | – | 0.833%
9 | CC(=O)OC(C)(C)C | – | -1.19%
10 | CC1=CC(C)C(C=O)C(C)C1 (stereo not given) | – | -0.0943%
11 | CC(=O)O[C@H](CC(=O)[O-])C[N+](C)(C)C | – | -0.933%
12 | CC(C)(C)CC(C)(C)N | – | -0.213%
13 | CC(C)(C)OC(=O)N1C[C@@H](F)C[C@H]1C(=O)O | – | -2.71% [at 95 µM]
14 | N[C@@H](CS)C(=O)O | – | -1.34% [at 95 µM]
15 | OC[C@H]1O[C@@H]2O[C@H]3[C@H](O)[C@@H](O)[C@@H](O[C@H]4[C@H](O)[C@@H](O)[C@@H](O[C@H]5[C@H](O)[C@@H](O)[C@@H](O[C@H]6[C@H](O)[C@@H](O)[C@@H](O[C@H]7[C@H](O)[C@@H](O)[C@@H](O[C@H]8[C@H](O)[C@@H](O)[C@@H](O[C@H]9[C@H](O)[C@@H](O)[C@@H](O[C@H]1[C@H](O)[C@H]2O)O[C@@H]9CO)O[C@@H]8CO)O[C@@H]7CO)O[C@@H]6CO)O[C@@H]5CO)O[C@@H]4CO)O[C@@H]3CO | – | 1.86% [at 32.5 µM]
16 | CC1CCN(CCCC(=O)c2ccc(F)cc2)CC1 | – | 0.463%
17 | CC(=O)c1ccc(C)cc1 | – | -0.258%
18 | [O-][N+](=Nc1ccccc1)c1ccccc1 | 30.6 µM (active) | –
19 | CCOC(=O)Cn1c(=O)sc2cccc(Cl)c21 | 30.6 µM (active) | –
20 | COc1nc(C)nc(N)n1 | – | -1.22%

Row | SMILES | Potency | activation
21 | CC(C)CCOC(=O)CC(C)C | – | -0.0063%
22 | CCn1cc(C(=O)O)c(=O)c2cc(F)c(N3CCN(C)CC3)cc21 | – | -1.4%
23 | C=C(C)C1CC=C(C)C(O)C1 (stereo not given) | – | 0.299% [at 95 µM]
24 | C[C@H](O)C(=O)Nc1c(I)c(C(=O)NC(CO)CO)c(I)c(C(=O)NC(CO)CO)c1I | – | 0.0647% [at 32.5 µM]
25 | C1=C\CC/C=C\CC/C=C\CC/1 | – | -0.301%
26 | CC(C)COC(=O)C(C)C | – | -0.388%
27 | COc1cccc(Br)c1 | – | -0.0036%
28 | O=C(O)Cc1cc(I)c(Oc2cc(I)c(O)c(I)c2)c(I)c1 | – | -1.32%
29 | O=S(=O)(O)c1ccccc1O | – | -0.554%
30 | CCCCC1CCCCC(=O)O1 (stereo not given) | – | -3.45%
31 | N#CC1(O)CCCCC1 | – | -2.51% [at 95 µM]
32 | CCCCCCCCCCCCCCCCCC(=O)OCCCCCCCCCCCCCC(C)C | – | -1.37%
33 | CC(C)(C)N(CCO)CCO | – | -2.49% [at 95 µM]
34 | C=C(C)[C@H]1CC=C(C)CC1 | – | -0.0162%
35 | C=C(C)C(=O)OCCCCCCCCCCCCCCCCCC | – | 0.276% [at 32.5 µM]
36 | C1C2OC2C2C1C1CC2C2OC12 (stereo not given) | – | -1.62% [at 95 µM]
37 | COC(=O)c1ccc(C(=O)OC)c(C(=O)OC)c1 | – | 3.78%
38 | CC(C)(C)C(=O)/C=C/c1ccc(Cl)cc1 | – | 1.88%
39 | CCCCCCCCCCCCCCCCCCOCC(O)CO (stereo not given) | – | 2.08%
40 | CC1=CCC2C(C1)C2(C)C (stereo not given) | – | -0.803%
